Assay outcomes deposited in PubChem by NMMLSC.
Shown are actives, neighbours in structure and some others; about 2.5% of the full set was active somewhere.
GRK2 aptamer HTS: blocks RNA aptamer binding to human GRK2; bead flow cytometry, FAM-aptamer displacement from GRK2; P25098; inhibition of aptamer binding, % at 10 µM; 0.59% of 330,000 active;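 active = inhibition of aptamer binding above 40%, roughly 3 SD of noise, on plates passing a quality check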;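 also: median bead fluorescence of bound FAM aptamer so fluorescent compounds give negative values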
MEKK3 PB1 HTS: modulators (inhibitors or enhancers) of MEK5 binding to human MEKK3 PB1 domain; 1.4% of 290,000 active; binding response (% of control), % at 10 µM; bead-based flow cytometry, Alexa488-MEK5 binding to MEKK3; actives lie on both sides; 0 = blocked by unlabeled MEK5, 100 = vehicle; Q99759;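 active = binding response more than 3 SD above or below the average of its plate-row segment, actives on both sides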;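 also: Alexa488 bead fluorescence after subtracting the streptavidin-only scavenger bead signal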
Target sequence (Q99759 whole entry, looked up, the tested form may be a part): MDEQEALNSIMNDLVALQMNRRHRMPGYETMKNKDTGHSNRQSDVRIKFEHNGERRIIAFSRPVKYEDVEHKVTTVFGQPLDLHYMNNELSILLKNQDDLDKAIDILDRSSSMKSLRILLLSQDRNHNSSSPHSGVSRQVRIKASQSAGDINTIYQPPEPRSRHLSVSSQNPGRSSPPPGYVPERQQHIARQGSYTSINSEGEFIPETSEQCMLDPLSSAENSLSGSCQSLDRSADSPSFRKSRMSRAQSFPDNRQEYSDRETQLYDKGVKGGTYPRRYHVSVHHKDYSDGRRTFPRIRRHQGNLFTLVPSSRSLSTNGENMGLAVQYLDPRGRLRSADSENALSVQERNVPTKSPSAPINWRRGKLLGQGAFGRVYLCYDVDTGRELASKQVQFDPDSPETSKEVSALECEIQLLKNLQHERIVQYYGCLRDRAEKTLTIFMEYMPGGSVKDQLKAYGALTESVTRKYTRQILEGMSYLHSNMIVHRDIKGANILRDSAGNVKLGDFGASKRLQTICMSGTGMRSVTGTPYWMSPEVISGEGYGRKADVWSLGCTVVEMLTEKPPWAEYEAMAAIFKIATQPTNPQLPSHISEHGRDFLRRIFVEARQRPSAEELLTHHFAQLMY
MEKK2wt PB1 HTS: raises or lowers MEK5 binding to wildtype human MEKK2 PB1 domain; AID 1531; Q9Y2U5; 1.1% of 290,000 active; binding response (% of control), % at 10 µM; bead flow cytometry, Alexa488-MEK5 binding to MEKK2 WT; actives lie on both sides; in the data active = binding response below about 67% or above about 130%
MEKK2 mut-MEK5: signal of MEK5 binding to mutant human MEKK2 PB1 domain. bead flow cytometry, Alexa488-MEK5 binding to MEKK2 mutant. percent response, % at 10 µM. 0.35% of 290,000 active; in the data active = percent response above about 24%, passing the limit was not always enough
MEKK2wt confirm: raises or lowers MEK5 binding to wildtype human MEKK2, retest; binding response (% of control), % at 10 µM; shares compounds with MEKK3 PB1 HTS; bead flow cytometry, Alexa488-MEK5 binding to MEKK2 WT; actives lie on both sides; 2.4% of 5,900 active; AID 1892; in the data active = binding response below about 16% or above about 210%; inactive = in between
MEKK2mut-MEK5: signal of MEK5 binding to mutant human MEKK2, retest; shares compounds with MEKK3 PB1 HTS; bead flow cytometry, Alexa488-MEK5 binding to MEKK2 mutant; percent response, % at 10 µM; 2% of 5,900 active; AID 1893; in the data active = percent response mostly above about 71%, no sharp cut-off; inactive = mostly below about 38%;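 also: higher means compound restores mutant binding toward wildtype level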
MEKK3 confirm: confirmation of inhibitors of MEK5 binding to human MEKK3; shares compounds with MEKK3 PB1 HTS; bead flow cytometry, Alexa488-MEK5 binding to MEKK3; hits give low values; binding response (% of control), % at 10 µM; 1.8% of 5,900 active; AID 1894;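 active = binding response below 72% of control, or above a set upper limit, though filed actives all read lower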;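 also: 100% = DMSO only wells and 0% = binding blocked by excess unlabeled MEK5; lower values mean stronger disruption of MEK5 binding to MEKK3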
Numbers without * were called inactive; . = not tested or not shown; [ ] = remark or other dose.

SMILES	GRK2 aptamer HTS	MEKK3 PB1 HTS	MEKK2wt PB1 HTS	MEKK2 mut-MEK5	MEKK2wt confirm	MEKK2mut-MEK5	MEKK3 confirm
CC(C)N1CCN(Cc2coc3ccccc3c2=O)CC1CCO (stereo not drawn)	0	131*	120	0	76	-22	64*
Cc1ccccc1C(=O)OC(C)CN1CCN(C)CC1 (stereo not drawn)	0	97	102	-4	.	.	.
CCCCCCCCCCOC(=O)Cn1c(COc2ccccc2C)[n+](C)c2ccccc21	0	115	293*	141*	254*	150*	111
O=S(=O)(c1cccc(Cl)c1)N1CCN(S(=O)(=O)c2ccc3c(c2)OCCO3)CC1	4	.	.	.	.	.	.
COCCN(Cc1ccco1)C(=O)C1CCCN(c2ncnc3c2nc2n3CCCCC2)C1 (stereo not drawn)	1	98	99	4	.	.	.
COc1ccc(/C(=C/c2ccc(OC(F)F)c(OC)c2)C(=O)O)cc1OC	1	128*	105	0	104	2	100
O=C1C(Nc2ccccc2)=C(NS(=O)(=O)c2ccccc2)C(=O)c2ccccc21	3	139*	106	0	96	-7	92
O=Cc1ccc(-c2ccccc2C(=O)O)o1	5	108	99	2	.	.	.
CCN1CCN(c2ccc(NC(=O)CCc3c(C)nc4c(-c5ccc(F)cc5)c(C)nn4c3C)cc2)CC1	0	104	146*	20	132	24	108
Cc1cc(C)n(-c2nnc(Cl)c3ccccc23)n1	2	100	95	-7	.	.	.
COc1ccc(S(=O)(=O)N(CC(=O)NC2CC3CCC2C3)c2ccccc2OC)cc1 (stereo not drawn)	0	98	92	-8	.	.	.
CCN1c2ccccc2-c2nc3ccccc3n2C1c1cccs1 (stereo not drawn)	3	0.0*[inhibitor]	0.0*[inhibitor]	-5	104	0	105
COc1ccc(N2C(=O)CC(N(CCc3ccccc3)C(=O)c3ccccc3)C2=O)cc1 (stereo not drawn)	2	91	93	-6	.	.	.
COc1ccccc1-n1cnnc1SC(C)C(=O)Nc1ccc(NC(C)=O)cc1 (stereo not drawn)	2	96	56*[inhibitor]	-5	95	-5	97
O=C(Nc1ccc(C(F)(F)F)cc1)c1cc(S(=O)(=O)NCC2COc3ccccc3O2)ccc1F (stereo not drawn)	0	136*	123	1	122	13	103
CCN1C(=O)[C@H]2[C@@H](c3ccc(-c4cccc(Cl)c4)c(OC)c3)N[C@@](Cc3ccccc3)(C(=O)OC)[C@H]2C1=O	1	.	.	.	.	.	.
COc1cccc(-c2cc3nc(-c4ccccc4)cc(N4CCC5(CC4)OCCO5)n3n2)c1	0	125*	137*	25*	103	-2	103
Cc1cc(C)c([N+](=O)[O-])cc1-c1ccc(/C=N/c2c(-c3ccco3)nc3ccccn23)o1	0	89	-3.0*[inhibitor]	-2	79	-5	82
CCOc1ccc(CCNC(=O)c2cnccn2)cc1OCC	2	103	102	3	.	.	.
S=C(c1cn(Cc2ccccc2)c2ccccc12)N1CCOCC1	0	102	103	2	.	.	.
CC[C@@H]1CC=C[C@H]2[C@H]1C(=O)N(Cc1ccccc1)[C@H]2c1ccc2ccccc2c1	.	79*[inhibitor]	94	-7	99	14	102
CCOC(=O)N1CCN(c2c(NCc3ccc(Cl)cc3)c(=O)c2=O)CC1	0	102	108	10	.	.	.
O=C(Nc1ncccn1)c1ccc(C(F)(F)F)cc1	3	102	103	-2	.	.	.
COc1ccc(-n2c(=S)[nH]c3cc(C(=O)Nc4cccc(C)c4)ccc3c2=O)cc1	6	155*	105	-1	101	4	103
COc1ccccc1CCNC(=O)CSc1ccc(-c2cccs2)nn1	1	61*[inhibitor]	99	8	100	-1	105
SMILES	GRK2 aptamer HTS	MEKK3 PB1 HTS	MEKK2wt PB1 HTS	MEKK2 mut-MEK5	MEKK2wt confirm	MEKK2mut-MEK5	MEKK3 confirm
Oc1c(Cl)cc(Cl)cc1/C=N/Nc1ncc(Br)cn1	0	138*	126	1	102	-3	100
Cc1cccc2sc(N(CCN(C)C)C(=O)c3cc(Cl)sc3Cl)nc12	0	112	109	1	.	.	.
CN(C)CCCN(C(=O)c1cc(-c2cccs2)nc2ccccc12)c1nc2c(F)cccc2s1	0	103	172*	27*	173	45	99
NC1=NC(c2cccc(O)c2)n2c(nc3ccccc32)N1 (stereo not drawn)	0	104	106	7	.	.	.
CCOC(=O)c1ccc(NS(=O)C23CC4CC(CC(C4)C2)C3)cc1 (stereo not drawn)	1	97	-6.0*[inhibitor]	-35	105	-1	103
N#Cc1c(Nc2ccccc2)c(/C=N/NCCO)c[nH]c1=O	1	101	99	-2	.	.	.
COc1cc(C(CC(=O)N2CCOCC2)c2c(OC)cc(OC)c3ccc(=O)oc23)cc(OC)c1OC (stereo not drawn)	0	118	134	3	.	.	.
CS(=O)(=O)Nc1cccc(C(=O)OCCCOc2ccc(F)cc2)c1	0	64*[inhibitor]	31*[inhibitor]	-8	99	-3	103
O=C(COC(=O)CSc1ccc(F)cc1)NCC1CCCCC1	0	104	109	5	.	.	.
O=C(c1ccccc1)N1CCN(Cc2ccccc2)CC1	2	99	102	4	.	.	.
CC(=O)CSc1cc(C)nc2c(-c3ccccc3)c(C)nn12	2	129*	122	22	97	2	104
Cc1cc(C)cc(C(=O)Oc2coc(CSc3nnc(NC(=O)C4CC4)s3)cc2=O)c1	3	109	120	29	.	.	.
CCOC(=O)N1CCN(C(=O)C2CCC(CNS(=O)(=O)c3ccccc3)CC2)CC1 (stereo not drawn)	0	95	99	3	.	.	.
Cn1cc(CNCc2cn(C)nc2-c2ccc(C3CCCCC3)cc2)cn1	0	117	205*	74*	104	-5	99
Cc1ccc(C(=O)CN(C(=O)c2ccc(Cl)c(Cl)c2)N2C(=O)C3C4C=CC(C4)C3C2=O)cc1 (stereo not drawn)	0	82*[inhibitor]	86	-10	100	0	100
COc1ccc(CNCCC(c2ccc(OC(C)C)cc2)c2ccccc2OC)cc1OC (stereo not drawn)	0	112	156*	28*	148	27	112
CN1CCN(C(=O)/C(=C\c2cccs2)NC(=O)c2ccco2)CC1	0	134*	108	0	107	7	107
Cc1ccc2nc(SCC(=O)NC3CCS(=O)(=O)C3)[nH]c2c1 (stereo not drawn)	0	.	.	.	.	.	.
COC(=O)CCC(=O)N1CCCC(N2CCN(c3cccc(C(F)(F)F)c3)CC2)C1 (stereo not drawn)	6	37*[inhibitor]	19*[inhibitor]	-14	100	4	103
CC(C)N1CCc2c(sc(NC(=S)NC(=O)c3ccccc3)c2C#N)C1	0	89	87	0	.	.	.
COc1ccc(/C=C/C(=O)O)cc1S(=O)(=O)NC1CCS(=O)(=O)C1 (stereo not drawn)	6	104	105	0	.	.	.
COc1cc2c(cc1NC(=S)Nc1cccc(C(F)(F)F)c1)oc1ccccc12	0	102	153*	19	126	-7	101
